NTR1 ag: agonists of human neurotensin receptor NTR1; NTR1-U2OS beta-arrestin-GFP spot imaging, agonist mode; activation, % at 20 µM; 330,000 compounds, 0.17% hits;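 active means activation at or above 40% of the spot to cytoplasm intensity ratio, with at least 20 cells analyzed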;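 further: 0% = DMSO without peptide and 100% = 100 nM NTR1 peptide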
TMEM16A act: activators or potentiators of mouse TMEM16A chloride channel. HEK293 TMEM16A/YFP-H148Q/I152L, iodide quench fluorescence; hits give low values. 340,000 compounds, 0.3% hits. B-score at 10 µM. Q8BHY3;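 active means fluorescence-ratio B-score plate-corrected deviation score at least 3 library SD below zero, with starting fluorescence score within 5 deviations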;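 further: channel opened by trigger with iodide after compound preincubation; score built on the fluorescence ratio of max minus min over baseline; more negative score means more quench and so TMEM16A activation or potentiation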
Target sequence (Q8BHY3 whole entry, looked up): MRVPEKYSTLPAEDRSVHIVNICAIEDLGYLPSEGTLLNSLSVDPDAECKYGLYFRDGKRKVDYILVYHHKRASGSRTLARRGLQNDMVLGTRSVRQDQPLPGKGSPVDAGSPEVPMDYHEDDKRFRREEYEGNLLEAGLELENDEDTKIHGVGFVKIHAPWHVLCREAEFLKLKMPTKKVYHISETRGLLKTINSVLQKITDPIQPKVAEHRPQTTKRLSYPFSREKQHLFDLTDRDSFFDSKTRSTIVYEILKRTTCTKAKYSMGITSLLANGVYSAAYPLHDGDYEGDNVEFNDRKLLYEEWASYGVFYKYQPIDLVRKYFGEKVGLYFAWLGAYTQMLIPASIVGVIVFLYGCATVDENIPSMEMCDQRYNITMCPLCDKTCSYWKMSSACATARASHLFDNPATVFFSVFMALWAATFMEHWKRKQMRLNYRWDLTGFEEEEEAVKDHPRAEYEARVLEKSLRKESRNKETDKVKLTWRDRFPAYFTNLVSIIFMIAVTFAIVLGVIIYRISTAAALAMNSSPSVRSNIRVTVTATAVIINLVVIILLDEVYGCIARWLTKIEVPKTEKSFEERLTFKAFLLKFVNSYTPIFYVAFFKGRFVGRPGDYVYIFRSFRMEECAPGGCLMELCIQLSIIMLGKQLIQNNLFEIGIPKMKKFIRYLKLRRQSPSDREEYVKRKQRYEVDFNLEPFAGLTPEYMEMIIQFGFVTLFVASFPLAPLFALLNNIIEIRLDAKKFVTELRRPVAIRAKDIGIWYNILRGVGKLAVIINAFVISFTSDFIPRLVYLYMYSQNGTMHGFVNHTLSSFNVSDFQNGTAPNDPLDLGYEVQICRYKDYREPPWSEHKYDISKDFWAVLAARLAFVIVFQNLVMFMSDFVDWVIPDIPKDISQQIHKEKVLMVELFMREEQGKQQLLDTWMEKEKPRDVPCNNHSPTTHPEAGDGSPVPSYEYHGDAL
M1 ag parental: M1 agonist counterscreen hit in parental CHO-K1 cells. activation, % at 3 µM. AID 602248. 360,000 compounds, 0.48% hits. Fluo-8 calcium fluorescence; scaled to maximal ATP response, vehicle zero; in the data active means activation above about 15%;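 further: untransfected CHO-K1 host cells lacking M1 receptor as counterscreen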
M1 PAM parental: nonselective activator or artifact in parental CHO-K1 calcium assay | ATP EC20, Fluo-8 calcium fluorescence; 0% at ATP EC20, 100% at ATP max | activation, % at 3 µM | 360,000 compounds, 0.02% hits;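 active means activation above the run cutoff, the mean activation of all test compounds plus 3 SD, cut at about 40% in these data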;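 further: peak over basal fluorescence ratio in a 140 s read after ATP addition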
CHO-K1 Ca antag: counter-screen for M1 antagonists: effect in parental CHO-K1 cells; inhibition, % at 3 µM; 360,000 compounds, 0.6% hits; AID 602250; ATP-induced calcium, Fluo-8 fluorescence;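 active means inhibition above a per-plate cutoff, the plate's mean sample inhibition plus 3 SD, cut at about 24% in these data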;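 further: 0% = DMSO plus EC80 ATP and 100% = DMSO alone without ATP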
ANO1 block: blocks the mouse calcium-activated chloride channel TMEM16A | HEK293 TMEM16A/YFP iodide influx fluorescence, ionomycin | 310,000 compounds, 1.2% hits | normalized B-score (activity score, 25-100; higher = stronger inhibition) at 10 µM;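 active means ratio plate-corrected score three or more library SD toward inhibition, starting fluorescence score within five deviations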;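 further: score derived from kinetic fluorescence span divided by baseline fluorescence per well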
* marks the source's active call; other numbers are inactive results; i = inactive; · = not tested or not shown. Shown are actives, neighbours in structure and some others; about 2.2% of the full set was active somewhere.

SMILES	NTR1 ag	TMEM16A act	M1 ag parental	M1 PAM parental	CHO-K1 Ca antag	ANO1 block
Cc1c(OCC(=O)N2CCN(c3ccccc3)CC2)ccc2c3c(c(=O)oc12)CCCC3	1.5	i	1.8	7.6	25.1*	i
CSc1ccccc1NC(=O)CO/N=C(\C)c1cc2ccccc2o1	3.2	i	-0.1	-5.4	7.6	25*
COCC1CCN(C(=O)c2cc(COc3cccc4cnccc34)on2)CC1	0.3	i	14.6	1.0	10.4	i
Cc1ccccc1NC(=O)C1CCCN(S(=O)(=O)c2ccc3c(c2)C(C)(C)C(=O)N3C)C1 (stereo unspecified)	-0.1	i	0.1	-3.1	29.7*	i
COCCNC(=O)c1cnn2c(C(F)(F)F)cc(-c3ccc(C)cc3)nc12	5.0	-5.24*	1.3	-6.3	4.1	i
O[C@@H]1C[C@H](c2ccc(Cl)cc2)N(Cc2cccs2)C[C@H]1n1cc(C2CC2)nn1	·	·	-0.2	2.9	-1.6	·
O=c1cc(C(F)(F)F)nc(SC/C=C/c2ccccc2)[nH]1	1.3	i	0.5	-9.6	-1.0	100*
CCn1nccc1NC(=O)c1csc([C@@H]2O[C@H](CO)[C@H](O)[C@H](O)[C@H]2O)n1	·	·	0.5	22.7	-0.5	·
O=S(=O)(c1cccc(COc2ccc(Cl)cc2Cl)c1)N1CCOCC1	7.0	i	3.1	10.7	-6.5	i
C=CC[n+]1c(/C=C2\C=Cc3cc(C)ccc3N2CC)ccc2ccccc21	-1.2	i	16.0*	-6.8	38.1*	i
Nn1cnc2cc3ccccc3cc2c1=O	-0.2	i	0.8	-3.8	-8.4	i
CSCCC(C(=O)N(C)CC(=O)Nc1cccc(F)c1)N1C(=O)c2ccccc2C1=O (stereo unspecified)	2.4	i	0.6	-3.2	6.0	·
Cc1cccnc1NC(=O)Nc1cccc(F)c1	·	·	0.1	21.4	-12.5	·
Cc1ccc(-c2nc(SCC(N)=O)c(C#N)c3c2CCCC3)cc1	7.3	i	-0.1	-3.4	30.0*	i
CCOC(=O)c1c(OCCO)nn(-c2ccc(Cl)cc2)c1N	0.9	i	3.4	-17.7	33.5*	i
O=C(NC1CCCN(Cc2ccc(Cl)cc2)C1)c1cnc2ccccn2c1=O (stereo unspecified)	4.9	i	1.4	7.0	-11.9	i
Cc1cc(C)cc(OCC(=O)N2N=C(C(F)(F)F)CC2(O)C(C)(C)C)c1 (stereo unspecified)	8.4	i	-0.1	-3.1	-11.4	100*
O=C(Nc1ccc(Cl)c(S(=O)(=O)Nc2ccccc2Cl)c1)c1cccs1	6.0	i	2.9	4.7	-5.0	25*
O=C(c1ccc([N+](=O)[O-])o1)N1CCN(c2nc3c(F)cc(F)cc3s2)CC1	3.7	i	1.8	-9.9	23.8*	i
Cc1nc2c(s1)sc1ccccc12	-2.0	i	-0.2	-8.6	24.4*	i
CC(C)NC(=O)N(C)C[C@@H]1Oc2cc(Br)ccc2S(=O)(=O)N([C@@H](C)CO)C[C@H]1C	·	·	0.0	6.9	-6.4	·
CC(C)NS(=O)(=O)c1ccc(CCC(=O)N2CCCC2)cc1	-0.5	i	-0.8	-16.1	24.1*	i
COc1ccc(C(O)c2nc(-c3cccc4cccnc34)cs2)cc1 (stereo unspecified)	·	·	0.4	0.3	10.4	·
Cc1cnc(C2OCCO2)c2cccc(N)c12	·	·	0.0	0.2	10.2	·
CCOC(=O)C(CSCC(=O)c1ccc(Br)cc1)NC(=O)OC(C)(C)C (stereo unspecified)	2.8	·	·	·	·	100*
SMILES	NTR1 ag	TMEM16A act	M1 ag parental	M1 PAM parental	CHO-K1 Ca antag	ANO1 block
CCN(C(=O)CSc1nc2scc(-c3ccccc3)c2c(=O)n1N)C1CCS(=O)(=O)C1 (stereo unspecified)	·	i	0.5	20.0	-13.3	·
COc1ccc(CNC(=O)[C@H](C)N2C(=O)N3CCc4c([nH]c5ccccc45)[C@@]3(C)C2=O)cc1OC	-1.7	-13*	0.9	16.7	-0.5	i
Cc1cccc(CS(=O)(=O)Cc2ccc(C(=O)NC(C)c3ccccc3)o2)c1 (stereo unspecified)	2.4	i	1.7	13.4	-10.1	i
CC(C)Cc1ccc(CN2CCCC(NC(=O)c3cnc4ccccn4c3=O)C2)cc1 (stereo unspecified)	12.5	i	0.2	-2.3	-9.3	25*
CCc1c(C)sc(NC(=O)c2cc(-c3ccc(OC)c(OC)c3)on2)c1C#N	2.2	i	-0.2	2.8	-5.0	i
CCCCn1c(N)c(-c2nc3ccccc3s2)c2c([N+](=O)[O-])nn(CC)c(=O)c21	19.2	i	0.1	8.6	-6.0	i
NS(=O)(=O)c1ccc(CNC(=O)Cn2nc(C(F)F)cc2C(F)F)cc1	-2.0	-4.61*	-0.5	-8.7	1.8	·
CCCC(=O)Nc1nc(-c2ccc3c(c2)CCN3S(C)(=O)=O)cs1	2.0	i	5.1	-2.9	-6.2	i
COc1cccc(C(=O)N2CCC[C@H]2C(=O)N2CCC[C@H]2C(=O)N[C@@H](C)c2ccccc2)c1	·	·	-0.5	0.8	-10.7	·
Cc1nc(C)c(-c2csc(Nc3ccc(Cl)cn3)n2)s1	·	·	2.4	21.6	-7.8	·
O=S(=O)(c1ccc(OC(F)(F)F)cc1)N1CCC(O)(c2cccc(C(F)(F)F)c2)CC1	12.4	i	6.1	-3.9	-9.7	25*
C=CCOc1ccc(CNn2nnnc2N)cc1	0.2	-13.8*	1.6	11.6	-12.8	i
Cc1ccc(NC(=O)CSC2=NN3CCCC(=O)N=C3S2)cc1Cl	-1.3	i	16.2*	12.2	2.0	i

Screening data: PubChem BioAssay, several laboratories
